TDP1 cell CPT = DT40-hTDP1 cell growth loss with CPT. actives 12% (n = 420,000). chicken DT40 Tdp1-/-;hTDP1 cells + 20 nM CPT, ATP luminescence, 48 h. AID 686979. Potency, µM (top dose mostly 46.2 µM), usual class: inhibitors; further: nearly all actives have a fitted effect of over 55% in size
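Chicken DT40 Tdp1-/- cells stably complemented with human TDP1 were seeded at 400 cells/well in medium containing 20 nM camptothecin, exposed to pin-transferred compounds, and grown at 37 °C for at least 48 hr. Viability was read as ATP luminescence.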
IL-1B inflam inh = blocks inflammasome-driven IL-1 beta release. THP-1 LPS/ATP IL-1B secretion, AlphaLISA, 16 h; stronger effect = lower value. activity change, % at 57.5 µM. actives 4.7% (n = 360,000); in the data active means activity change below about -50%; inconclusive means mostly about -30% to -49%
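Secreted IL-1B measured by AlphaLISA bead assay after 16 h compound exposure of THP-1 cells; compounds (final up to 57.5 uM) added 1 h before LPS (250 ng/mL) and ATP (1.25 mM) stimulation; lower signal means less secretion.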
DT40 TDP1 no CPT = qHTS for Inhibitors of human tyrosyl-DNA phosphodiesterase 1 (TDP1): qHTS in cells in absence of CPT; DT40 Tdp1-/- hTDP1 cells, no CPT, ATP luminescence, 48 h; Potency, µM (doses to about 46.2 µM), usual class: inhibitors; actives 15% (n = 420,000); further: nearly all actives have a fitted effect of over 55% in size
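No-CPT arm: Tdp1-/-;hTDP1 DT40 cells (400/well) plus compounds, incubated ≥48 hr at 37 °C. Readout CellTiter-Glo luminescence.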
ELG1 repair inh = ELG1-dependent DNA repair inhibition | HEK293T ELG1-luciferase reporter, luminescence, 16 h; DNA damage induced by 5-fluorouridine | actives 2.3% (n = 330,000) | Potency, µM (series often up to 46.1 µM), actives largely listed as inhibitors; further: nearly all actives have a fitted effect of over 55% in size
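Quantitative HTS, concentration-response format. 2,000 cells/well co-treated with 5-fluorouridine and compound, 16 hr in 5% CO2 at 37 °C; ONE-Glo luminescence read after 30 min.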
RORg inh = ROR gamma (mouse) transcription inhibition | P51450 | Drosophila S2 Gal4-RORgamma UAS-luciferase reporter, 20 h | Potency, µM (highest dose often 53.6 µM), actives largely listed as inhibitors | actives 5.4% (n = 310,000) | AID 2551; further: nearly all actives have a fitted effect of over 60% in size
Target sequence (P51450 whole entry, looked up, the tested form may be a part): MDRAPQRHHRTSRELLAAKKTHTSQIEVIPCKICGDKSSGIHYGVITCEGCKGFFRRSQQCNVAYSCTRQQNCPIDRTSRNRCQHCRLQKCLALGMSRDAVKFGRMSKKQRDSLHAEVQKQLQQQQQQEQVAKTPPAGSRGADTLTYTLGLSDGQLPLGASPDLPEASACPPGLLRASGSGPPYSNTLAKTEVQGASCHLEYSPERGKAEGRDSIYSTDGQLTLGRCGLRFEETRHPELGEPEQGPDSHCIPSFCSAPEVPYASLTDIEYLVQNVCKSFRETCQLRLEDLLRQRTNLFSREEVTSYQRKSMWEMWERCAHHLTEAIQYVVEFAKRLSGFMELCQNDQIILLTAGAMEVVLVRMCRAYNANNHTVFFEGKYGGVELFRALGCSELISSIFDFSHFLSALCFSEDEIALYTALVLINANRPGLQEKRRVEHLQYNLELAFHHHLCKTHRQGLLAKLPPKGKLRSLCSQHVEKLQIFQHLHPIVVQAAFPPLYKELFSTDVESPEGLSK
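Stable Schneider cell line, Gal4 DNA-binding domain fused to ROR gamma, UAS-luciferase. Cmpd 1 hr RT → CuSO4 700 uM final → 20 hr RT → luciferase reagent 10 min → luminescence.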
Gal4-VP16 FLuc = Gal4-VP16 reporter inhibition counter-screen. Drosophila S2 Gal4-VP16 UAS-luciferase, luminescence, 20 h. Potency, µM (series often up to 53.6 µM), actives largely listed as inhibitors. actives 3.5% (n = 310,000);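 further: Gal4-VP16 expression switched on by copper sulfate through the metallothionein promoter; nearly all actives have a fitted effect of over 50% in size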
Of the large screens only hits and unclear results are named; the others gave an inactive call. Sampled rows, rich in hits. Any-hit rate of the full collection: about 21%. Unless noted, the call rests on the fitted dose curve; in most records, active means well fitted curve in the direction sought with a large enough effect; inconclusive means small, poorly fitted or top-dose-only effect, or another doubt; inactive means no such curve, though single readings can be large; an effect the other way counts as inactive or inconclusive.

O=C(Nc1nc(-c2ccccc2)c(-c2ccccc2)o1)c1ccc(F)cc1	TDP1 cell CPT 9.2µM, DT40 TDP1 no CPT 8.2µM, RORg inh 1.4µM, Gal4-VP16 FLuc 2.8µM
CCCCC(CC(O)COCCC)c1n[nH]c(=S)n1-c1ccccc1 (configuration not stated)	RORg inh 11.2µM, Gal4-VP16 FLuc inconclusive
CCOC(=O)c1ccccc1OC(=O)CS(=O)c1ccccc1[N+](=O)[O-] (configuration not stated)	TDP1 cell CPT inconclusive, DT40 TDP1 no CPT inconclusive
Cc1ccc(C(=O)NC2(C(F)(F)F)N=C(c3ccccc3)N(Cc3ccccc3)C2=O)cc1 (configuration not stated)	TDP1 cell CPT inconclusive, DT40 TDP1 no CPT 26µM (no result: IL-1B inflam inh, ELG1 repair inh, RORg inh, Gal4-VP16 FLuc)
CCN(CC)c1ccc(NC(=O)COc2ccccc2C#N)cc1S(=O)(=O)Nc1ccccc1OC	TDP1 cell CPT 2.6µM, DT40 TDP1 no CPT 2.3µM
NC(=O)C1(Nc2ccccc2)CCCC1	none (no result: ELG1 repair inh, RORg inh, Gal4-VP16 FLuc)
COC(=O)C1=C(C)N(Cc2ccccc2)C(=NCc2cccc(Cl)c2)N[C@H]1c1ccccc1	TDP1 cell CPT 12µM, IL-1B inflam inh inconclusive, DT40 TDP1 no CPT 21µM
COc1ccc(NC(=O)c2cc(C3CCCCN3C(=O)c3ccc4c(c3)CCO4)on2)c(C)c1 (configuration not stated)	DT40 TDP1 no CPT inconclusive (no result: ELG1 repair inh, RORg inh, Gal4-VP16 FLuc)
Cc1ccc(NC(=O)COC(=O)CNC(=O)c2cccs2)cc1S(=O)(=O)N1CCOCC1	none (no result: ELG1 repair inh, RORg inh, Gal4-VP16 FLuc)
CCCCNC(=O)CN1CCN(c2ccc(NC(=O)c3ccc(OC)cc3)cc2C(=O)O)CC1	none (no result: IL-1B inflam inh, ELG1 repair inh, RORg inh, Gal4-VP16 FLuc)
S=c1[nH]nc(CCc2ccccc2)n1Cc1ccccc1	DT40 TDP1 no CPT inconclusive, RORg inh 2.24µM, Gal4-VP16 FLuc 5.01µM
COC(=O)C1=CN(Cc2ccc(C)cc2)C=C(C(=O)OC)C1c1cc(OC)c(OC)c(OC)c1	TDP1 cell CPT 16.4µM, DT40 TDP1 no CPT inconclusive
Cc1ccc(/C=C2\SC(=S)N(CCCC(=O)Nc3ccc(O)cc3)C2=O)cc1	RORg inh 0.05µM (no result: Gal4-VP16 FLuc)
COc1c(Cl)cc(C(=O)NN)cc1Cl	DT40 TDP1 no CPT inconclusive, ELG1 repair inh inconclusive, RORg inh inconclusive, Gal4-VP16 FLuc inconclusive
CCOC(=O)C(=O)Nc1nc(-c2ccccc2)c(-c2ccccc2)o1	RORg inh 20µM
N[C@@]1(C(=O)O)CN[C@@H](C(=O)O)C1	none (no result: IL-1B inflam inh, ELG1 repair inh, RORg inh, Gal4-VP16 FLuc)
O=C(OCCO)c1ccccc1O	none (no result: IL-1B inflam inh, ELG1 repair inh)
Cc1cc(=O)[nH]c2nnc(SCc3ccc(F)cc3)n12	none (no result: IL-1B inflam inh, ELG1 repair inh, RORg inh, Gal4-VP16 FLuc)
COc1cc(NC(=O)CN2C(=O)NC(CC(C)C)C2=O)cc(OC)c1OC (configuration not stated)	none (no result: RORg inh, Gal4-VP16 FLuc)
CCN(CC)c1ncnc2c1ncn2[C@H]1CN(Cc2cc(OC)c(OC)c(OC)c2)C[C@@H](CO)O1	none (no result: ELG1 repair inh, RORg inh, Gal4-VP16 FLuc)
O=C1NC[C@@H](CCCCN2CCN(Cc3ccccc3)C(=O)C2=O)N(Cc2ccccc2)C1=O	none (no result: ELG1 repair inh, RORg inh, Gal4-VP16 FLuc)
O=C(CC1SC(N2CCCC2)=NC1=O)Nc1ccc(C(=O)N2CCN(c3cccc(Cl)c3)CC2)cc1 (configuration not stated)	TDP1 cell CPT 14.6µM, IL-1B inflam inh -50.4, DT40 TDP1 no CPT inconclusive, ELG1 repair inh inconclusive (no result: RORg inh, Gal4-VP16 FLuc)
NNC(=O)c1cc(O)c(O)c(O)c1	TDP1 cell CPT 14.6µM, DT40 TDP1 no CPT inconclusive
O=C(Nc1cccc(NC(=O)c2ccccc2Cl)c1)c1ccco1	none
C[C@@H](CO)[C@H](/C=C/c1ccccc1)CCO[Si](c1ccccc1)(c1ccccc1)C(C)(C)C	none (no result: TDP1 cell CPT, IL-1B inflam inh, DT40 TDP1 no CPT, ELG1 repair inh)
COc1ccc([C@H]2CC(=O)C=C(c3cccc(OC(F)(F)F)c3)C2)cc1	TDP1 cell CPT 23µM, DT40 TDP1 no CPT inconclusive (no result: RORg inh, Gal4-VP16 FLuc)
NC(=O)c1c(NC(=O)c2ccccc2)sc2c1CCN(Cc1ccccc1)C2	TDP1 cell CPT inconclusive, DT40 TDP1 no CPT inconclusive, ELG1 repair inh inconclusive, Gal4-VP16 FLuc inconclusive
CC(C(=O)NC1CCCC1)N1CCN(S(=O)(=O)c2ccc(C(C)(C)C)cc2)CC1 (configuration not stated)	TDP1 cell CPT 20.6µM, DT40 TDP1 no CPT 10.3µM (no result: RORg inh, Gal4-VP16 FLuc)
COc1ccc(-n2c(C)nn(C)c2=O)cc1	DT40 TDP1 no CPT inconclusive
Cc1ccc(Cn2c(C(C)Nc3nc(-c4ccc(Cl)c([N+](=O)[O-])c4)cs3)nc3cc(C(F)(F)F)ccc32)cc1 (configuration not stated)	TDP1 cell CPT inconclusive, DT40 TDP1 no CPT inconclusive (no result: ELG1 repair inh, RORg inh, Gal4-VP16 FLuc)
CCOC(=O)c1[nH]c2ccccc2c1NC(=O)c1cc(OC)c(OC)c(OC)c1	DT40 TDP1 no CPT inconclusive (no result: ELG1 repair inh, RORg inh, Gal4-VP16 FLuc)
NC(=O)c1c(NC(=O)c2c(F)cccc2F)sc2c1CCN(Cc1ccccc1)C2	TDP1 cell CPT inconclusive, DT40 TDP1 no CPT 16.4µM, ELG1 repair inh inconclusive, RORg inh inconclusive
CCCNC(=O)C1(C)CCN(C(=O)c2ccc(C)c(F)c2)C1 (configuration not stated)	none (no result: ELG1 repair inh, RORg inh, Gal4-VP16 FLuc)
Cc1ccc(-n2cc(CNCCn3nc(C)cc3C)c(-c3ccc(F)cc3)n2)cc1	TDP1 cell CPT 15µM, IL-1B inflam inh -91, DT40 TDP1 no CPT 23µM, ELG1 repair inh inconclusive
C[C@H](CO)N1C[C@H](C)[C@@H](CN(C)S(=O)(=O)c2cn(C)cn2)OCc2cnnn2CCCC1=O	none (no result: ELG1 repair inh, RORg inh, Gal4-VP16 FLuc)
Cc1ccc(NC(=S)NNC(=O)CCn2cc(C)cn2)cc1	RORg inh 0.28µM, Gal4-VP16 FLuc 1.4µM
COc1ccc(C2CC(c3ccccc3)Nc3nc(NS(C)(=O)=O)nn32)cc1 (configuration not stated)	none
C=Cc1ccc(CC2(C)C(=O)Nc3ccc(Cl)cc32)cc1 (configuration not stated)	none (no result: ELG1 repair inh, RORg inh, Gal4-VP16 FLuc)
Cc1ccc(C)c2[nH]c(=O)c(CN(Cc3ccco3)C(=O)Nc3ccccc3)cc12	TDP1 cell CPT inconclusive, DT40 TDP1 no CPT inconclusive, ELG1 repair inh 5.2µM
O=C(N/N=C/c1ccc(O)cc1)NC12CC3CC(CC(C3)C1)C2	IL-1B inflam inh -74
CCC(CC)NC(=O)COn1nnc2ccc(S(=O)(=O)N3CCOCC3)cc21	none (no result: RORg inh, Gal4-VP16 FLuc)
O=C(Nc1ccccc1)Nc1ccc(Nc2ccccc2)cc1	TDP1 cell CPT inconclusive, DT40 TDP1 no CPT 7.31µM (no result: ELG1 repair inh, RORg inh, Gal4-VP16 FLuc)
C/C=C(\C)C(=O)O[C@H]1C[C@@]2(C)CCC(C(C)C)C2(O)CC[C@@]1(C)O (some centres not stated)	none (no result: IL-1B inflam inh, ELG1 repair inh)
NS(=O)(=O)c1ccc(NC(=O)COC(=O)c2ccc(S(=O)(=O)N3CCOCC3)cc2)cc1	ELG1 repair inh inconclusive (no result: RORg inh, Gal4-VP16 FLuc)
Cc1ccc(-n2nc(C)c3c(C)cc(=O)n(CC(=O)NC(C)C)c32)cc1	none (no result: IL-1B inflam inh, ELG1 repair inh, RORg inh, Gal4-VP16 FLuc)
CCOc1cc(/C=C/c2cc(C(=O)O)c3ccccc3n2)ccc1OC	ELG1 repair inh inconclusive, RORg inh 12.6µM, Gal4-VP16 FLuc inconclusive
CCc1ccc(OCc2cccc(C(=O)N/N=C\c3cnn(C)c3C)c2)cc1	ELG1 repair inh inconclusive (no result: RORg inh, Gal4-VP16 FLuc)
CCN1CCN(C(c2cccnc2)c2c(NC(=O)c3ccco3)sc(C)c2C)CC1 (configuration not stated)	TDP1 cell CPT 16µM, IL-1B inflam inh inconclusive, DT40 TDP1 no CPT 23µM (no result: RORg inh, Gal4-VP16 FLuc)

Assay outcomes as filed in PubChem BioAssay.
